# PostGolgi ctrl: yeast control strain growth, post-Golgi counter-screen; efflux-deficient yeast background strain, growth absorbance A615, 16 h; inhibition, % at 10 µM; actives 5% (n = 98,000); AID 738
# PTK2B oligo ant: Pyk2 (human) oligomerization antagonism; Q293 cells, Pyk2 FERM NanoBiT luminescence; stronger effect = lower value; z-score (the deposit names both 25 µM and 10 µM); actives 0.83% (n = 99,000);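 active = Z-score of -3 or lower, scaled per plate to the spread of control and sample wells; inactive = z-score above -3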;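 note: negative z-score means lost luminescence so less FERM oligomerization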
# Target sequence (Q14289 whole entry, looked up): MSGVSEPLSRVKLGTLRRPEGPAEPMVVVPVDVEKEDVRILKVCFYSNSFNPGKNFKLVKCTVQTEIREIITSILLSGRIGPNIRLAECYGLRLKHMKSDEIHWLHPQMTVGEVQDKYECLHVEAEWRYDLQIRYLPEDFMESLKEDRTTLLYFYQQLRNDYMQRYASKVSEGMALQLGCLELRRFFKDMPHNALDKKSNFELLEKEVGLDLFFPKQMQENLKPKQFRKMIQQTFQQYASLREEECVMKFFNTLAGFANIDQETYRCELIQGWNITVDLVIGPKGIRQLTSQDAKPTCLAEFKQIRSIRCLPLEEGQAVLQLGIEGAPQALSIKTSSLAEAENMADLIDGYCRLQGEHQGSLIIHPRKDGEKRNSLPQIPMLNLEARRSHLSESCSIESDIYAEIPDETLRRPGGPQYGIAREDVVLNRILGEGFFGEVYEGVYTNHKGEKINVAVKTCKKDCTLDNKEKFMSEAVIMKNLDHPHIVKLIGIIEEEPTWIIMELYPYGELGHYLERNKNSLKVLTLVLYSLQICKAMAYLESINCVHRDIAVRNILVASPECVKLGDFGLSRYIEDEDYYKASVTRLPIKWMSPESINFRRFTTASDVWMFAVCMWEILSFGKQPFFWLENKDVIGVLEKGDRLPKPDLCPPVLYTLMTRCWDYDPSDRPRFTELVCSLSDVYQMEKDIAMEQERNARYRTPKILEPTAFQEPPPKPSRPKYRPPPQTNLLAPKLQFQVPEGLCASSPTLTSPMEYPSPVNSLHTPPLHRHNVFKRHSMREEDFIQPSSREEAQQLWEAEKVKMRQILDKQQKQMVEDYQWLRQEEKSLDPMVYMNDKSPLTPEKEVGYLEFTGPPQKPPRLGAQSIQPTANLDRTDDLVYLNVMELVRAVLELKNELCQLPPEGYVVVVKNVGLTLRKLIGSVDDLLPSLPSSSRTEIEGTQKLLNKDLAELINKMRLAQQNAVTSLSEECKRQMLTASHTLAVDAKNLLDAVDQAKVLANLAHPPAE
# PostGolgi yeast: growth inhibition of a yeast mutant, post-Golgi transport screen | post-Golgi transport phenotypic cell assay | inhibition, % at 10 µM | actives 0.9% (n = 98,000);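 note: yeast cells grown in 1536-well plates; yeast grown about 18 h at 30C before absorbance read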
# Cav3 T inh: inhibitors of human Cav3.2 T-type calcium channel; O95180; Cav3.2-expressing cells, Fluo-4 calcium fluorescence FDSS; stronger effect = lower value; B-score at 10 µM; actives 4% (n = 100,000); AID 449739;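 active = single-dose well whose peak fluorescence ratio is a statistical outlier from its plate by either plate-standardised score or position-corrected B-score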
# Active calls of the source: *; / = no result shown. An excerpt weighted towards active compounds, which were near 8% of everything screened. Cut-off read from the data, not from the text of the source, unless noted: active = inhibition above about 30%; inactive = the rest.
SMILES,PostGolgi ctrl,PTK2B oligo ant,PostGolgi yeast,Cav3 T inh
COc1cc(NC(=O)C2COc3ccccc3O2)c(OC)cc1Cl (stereo not given),17,-0.33,1,-4.5*
Cc1cccc(OCC(=O)NNC(=O)Nc2cccc(Cl)c2)c1C,-8,0.18,-3,0.47
CCOC(=O)c1c(CN2CCOCC2)n(-c2ccccc2)c2cc(Br)c(O)cc12,41*,-2.4,6,-2.2
Cc1cc(C(=O)CSc2nnc(N)s2)c(C)n1CCc1ccc(F)cc1,4,-0.01,-10,-0.89
COc1ccc(C2=NN(CN3C(=O)C(=O)c4ccccc43)C(c3ccc(Br)cc3)C2)cc1 (stereo not given),32*,-0.38,4,-0.5
O/N=C/c1cc(Cl)ccc1OCc1ccccc1Cl,30,-0.29,7,0.21
Cc1ccc2nc(C3CCN(C(=O)c4ccco4)CC3)[nH]c2c1,-1,-0.2,-2,0.24
O=C(CC(=O)N1CCN(c2ccccn2)CC1)Nc1ccc2nc3n(c(=O)c2c1)CCCCC3,2,/,0,/
CC(C)c1ccc(NC(=O)C(c2ccc3c(c2)OCO3)N2CCCCC2)cc1 (stereo not given),3,/,-5,-2.5
O=C(N/C(=N\O)c1ccccc1)Nc1ccc(Cl)cc1,1,0.09,4,-5*
Nc1nonc1-c1nc2ccccc2n1Cc1ccc(F)cc1Cl,11,0.02,4,/
O=C(Nc1nnc(-c2ccc3c(c2)CCCC3)o1)C1COc2ccccc2O1 (stereo not given),72*,/,100*,-4.9*
CC(Oc1ccccc1)C(=O)NNS(=O)(=O)c1ccc([N+](=O)[O-])cc1 (stereo not given),/,-0.55,/,/
Cc1cc(C)c(NC(=O)/C=C\C(=O)O)c([N+](=O)[O-])c1,-8,0.32,-3,0.092
O=C(NCc1ccncc1)c1nnc(Cc2c(F)cccc2Cl)o1,31*,-0.19,3,0.41
c1ccc(Nc2nc3ccccc3n3nnnc23)cc1,/,/,/,-0.85
CCCNc1nc(Nc2ccc(C)cc2)nc(N2CCCC2)n1,36*,-0.35,-5,-3
N#Cc1c(N2CCN(C(=O)c3ccccc3)CC2)nc(-c2ccccc2)c2c1CCCC2,28,-2.4,57*,-4.9*
O=C(O)Cc1c[nH]c2cccc(O)c12,/,/,/,0.76
O=C(O)C1CCCCC1C(=O)Nc1ccc(F)cc1F (stereo not given),-2,-0.15,2,/
Cc1n[nH]c(C)c1N1C(=O)c2cccc3c(N4CCCCCC4)ccc(c23)C1=O,5,0.01,4,-9.7*
CC1(C)CC(=O)C2=C(C1)Oc1ncn(Cc3ccco3)c(=N)c1C2c1ccccc1 (stereo not given),34*,-1.1,2,2.1
C=C(C)Cn1c(SCCN2CCOCC2)nc2c1c(=O)[nH]c(=O)n2C,/,1.3,/,-0.067
COc1ccccc1NC(=S)NCCSc1ccc(C)cc1,/,0.01,/,/
Cc1cc(/C=C(\C#N)C(=O)NCc2ccco2)c(C)n1C1CCCC1,20,-0.41,2,-2
SMILES,PostGolgi ctrl,PTK2B oligo ant,PostGolgi yeast,Cav3 T inh
CCC/C=C(\CCC)C(NS(=O)(=O)c1cccc2cccnc12)c1ccc(C(=O)OC)cc1 (stereo not given),/,/,/,-1.5
COC(=O)c1c(C(=O)OC)c(-c2ccc(Cl)c(Cl)c2)n2c1CCC2,36*,-1.5,1,-0.51
COC(=O)CSc1nc(N2CCCCC2)c2c(c1C#N)CCCC2,38*,-1.9,-5,-2.7
COc1ccc(-n2c(O)cnc2Nc2nc(C)cc(C)n2)cc1OC,32*,-0.56,-12,/
COc1cccc(N2C(=O)N(c3ccccc3)C3CS(=O)(=O)CC32)c1 (stereo not given),-5,-0.44,3,0.56
Oc1c(Br)cc(Br)cc1/C=N/c1nc2c(s1)CCCC2,9,1.2,0,-5.3*
Clc1ccc(-c2nnc3sc(-c4ccccn4)nn23)cc1,16,/,-2,-0.39
O=C(N[C@@H](c1ccccc1)[C@@H]1C[C@H]1C(=O)O)OCc1ccccc1,/,/,/,0.67
CCOC(=O)C1CCN(c2ncnc3c2cnn3-c2ccccc2)CC1,9,-0.2,-7,-0.25
COc1cccc(/C=C/C(=O)Nc2ccc(OC)nc2)c1,/,0.9,/,/
O=C(CSc1nc(-c2ccccc2)c(-c2ccccc2)[nH]1)N1CCN(S(=O)(=O)c2ccccc2)CC1,4,-1.3,0,-6*
CCc1ccc2[nH]c(=O)c(CN(Cc3ccccc3OC)C(=O)Nc3ccccc3OC)cc2c1,45*,-1.3,1,-5.2*
Cc1cccc(Nc2nc(-c3ccccn3)cs2)n1,13,-0.14,25,-3.6*
COc1ccc(C2C(C(C)=O)=C(O)C(=O)N2CCc2ccccc2)c(OC)c1 (stereo not given),-1,0.91,2,0.057
CCOc1ccccc1-c1nn2c(Cc3ccccc3)nnc2s1,78*,0.29,8,-0.0038
O=c1c2c(-c3ccco3)csc2nc(SCc2cn3cccnc3n2)n1-c1ccccc1,36*,-0.06,-5,-4.4*
CCCCn1c(SCC(=O)Nc2nc(C)cs2)nnc1-c1cccnc1,39*,-0.29,-5,0.63
CCCCCCCCN1[C@@H](CC(=O)OCC)c2cc(C(F)(F)F)ccc2S1(=O)=O,/,/,/,-4.2*
COc1ccc(C2/C=C\CNCC(=O)N2Cc2ccc(F)cc2)cc1 (stereo not given),/,/,/,-0.56
CCOC(=O)c1c(C)nc2sc(C(=O)Nc3ccc(OC)cc3)c(N)c2c1-c1ccc(OC)cc1,15,-2.4,-4,-4.8*
COc1ccc(-c2nc(CS(=O)CC(=O)NCc3ccc4c(c3)OCO4)c(C)o2)cc1 (stereo not given),5,/,2,-1.3
COc1ccc(Cc2nnc(SCC(=O)NCCc3ccccc3)o2)cc1,11,0.91,-5,-1
CCOc1ccc2nc(NC(=O)c3ccc(S(=O)(=O)N4CCOCC4)cc3)sc2c1,1,0.75,4,/
CCOC(=O)C1=C(C)Nc2ccccc2N=C1NC(=O)Cc1ccc(OC)cc1,/,-0.11,/,/
Cc1ccc(-c2ccc(/C=N\NC(=O)C3C(=O)NCC3c3ccccc3)o2)cc1Cl (stereo not given),28,0.22,-5,-3
SMILES,PostGolgi ctrl,PTK2B oligo ant,PostGolgi yeast,Cav3 T inh
O=S(=O)(NCC(c1cccnc1)N1CCOCC1)c1cccs1 (stereo not given),/,0.19,/,-0.039
CCOC(=O)CSc1nc(C)cc(C)c1C#N,-2,0.64,-1,-0.88
N#Cc1c(NC(=O)c2ccccc2)sc2c1CCC2,15,0.29,-16,0.86
CC(C)CCN1C(=O)c2ccc(-c3nc4ccccc4c(=O)o3)cc2C1=O,6,-3.3*,0,-0.38
COC(=O)CNC(=O)CNC(=O)c1nn(-c2ccc(OC)c(Cl)c2)c(=O)c2ccccc12,35*,-0.15,14,/
CCCC(=O)NC(=S)Nc1ccccc1F,13,0.51,-6,1.5
CCNC(=O)NC(=O)C(C)Sc1nc2ccccc2n1CC(C)C (stereo not given),32*,-0.29,-3,-2.3
Cc1cc(Cl)c(S(=O)(=O)Nc2ccc3c(c2)OCO3)cc1OCC(=O)NC1CCCCC1,9,-1.4,6,-4.2*
COc1ccc(/C=C/C(=O)NC(=S)NNC(=O)c2ccco2)cc1,/,-0.5,/,-5.3*
O=C(CCc1ccccc1)NNC(=S)NC(=O)c1ccc(Cl)cc1,26,/,12,-3.7*

# Assay outcomes: PubChem BioAssay, several laboratories
